Screens (PubChem)
pAkt inh = blocks phosphorylation of Akt. Neuro2A IGF-stimulated pAkt S473 HTRF, 20 min; hits give low values. activity change, % for hits at 50 µM. actives 0.32% (n = 360,000). AID 651550; in the data active = activity change below about -80%; inconclusive = mostly about -51% to -80%; also: % is scaled to controls: 0 for no effect and ±100 for the full control effect
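Single-point screen (50 µM final compound) in Neuro2A cells stimulated 20 min with 6 nM IGF at 37 deg C. After lysis, Ser473-phosphorylated Akt read by HTRF (ex 330 nm, em 615/665 nm) as the 665/615 ratio.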
gsp ag = agonists of gsp mutant (McCune-Albright syndrome). Potency, µM (highest dose often 76.9 µM), without a hit: at the top dose activation (cAMP increase), actives largely listed as activators. actives 0.13% (n = 340,000). gsp mutant cells, cAMP HTRF, 30 min; active = well fitted activation curve with a large enough effect; inconclusive = small, poorly fitted or top-dose-only effect, or another doubt; inactive = no such curve, though single readings can be large or run the other way; cell line not stated here;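 also: phosphodiesterase inhibitor Ro 20-1724 added with compounds to block cAMP breakdown; potency is read from the fitted curve at half-maximal effect; nearly all actives have a fitted effect of over 60% in size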
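Cells in DMEM/10% FBS with G418 were pretreated with compounds in DMSO plus […] (300 uM stock) for 30 min at 37C. cAMP was measured by HTRF (cAMP-d2 plus anti-cAMP antibody-K) after 30 min at room temperature.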
RXFP1 ag = activates the human relaxin receptor RXFP1. Q9HBX9. HEK293T-RXFP1 cAMP TR-FRET, 30 min; response scale: percent of porcine relaxin response, buffer zero. Potency, µM (series often up to 57.5 µM), for the others: at the top dose activation, actives largely listed as activators. actives 0.3% (n = 370,000); active = well fitted activation curve with a large enough effect; inconclusive = small, poorly fitted or top-dose-only effect; also: potency is read from the fitted curve at half-maximal effect; % is scaled to controls: 0 for no effect and ±100 for the full control effect; nearly all actives have a fitted effect of over 60% in size
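cAMP rise read by TR-FRET after 30 min, 37C compound exposure (up to 58 uM) in RXFP1-transfected HEK293 cells with Ro 20174 present. EC50 from Hill-equation fits, with 29 nM porcine relaxin as 100% and buffer as basal.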
gsp antag = gsp mutant antagonism; gsp-mutant cells, cAMP HTRF, 30 min; Potency, µM (series often up to 76.9 µM), without a hit: top-dose activity change, negative = inhibition, actives largely listed as inhibitors; actives 0.4% (n = 340,000); AID 624288; calls by dose curve; cell line not stated here;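 also: intracellular cAMP measured with PDE inhibitor Ro 20-1724 present during compound exposure; potency is read from the fitted curve at half-maximal effect; % is scaled to controls: 0 for no effect and ±100 for the full control effect; nearly all actives have a fitted effect of over 65% in size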
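HTRF cAMP measurement after 30 min RT detection following 30 min, 37C compound treatment alongside […] (added as 300 uM solution) in G418-selected cells seeded at 2000/well and grown 16–24 h.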
RXFP1 antagonist = blocks the human relaxin receptor RXFP1 | Q9HBX9 | HEK293-RXFP1, relaxin-stimulated cAMP HTRF, 30 min; hits give low values | activity change, negative = inhibition, % at 57.5 µM | actives 0.59% (n = 350,000);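 active = activity change of -60% or lower, but not beyond a set lower limit; inconclusive = change between -60% and -40%, or beyond the set limit; inactive = change above -40%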; also: % is scaled to controls: 0 for no effect and ±100 for the full control effect
Numbers without * were called inactive; i = inactive; u = inconclusive; x = no result given; [ ] = remark or other dose. This is a sample that favours compounds with a hit; in the whole collection about 1.2% have one here.

SMILES	pAkt inh	gsp ag	RXFP1 ag	gsp antag	RXFP1 antagonist
COc1ccccc1-c1noc(-c2ccc(NC3CCCC3)c([N+](=O)[O-])c2)n1	x	x	0%	x	x
O=C(COC(=O)CCc1nc2ccccc2s1)NC(=O)NCc1ccco1	i	1%[15.4 µM]	0%	11µM*	-9
O=C(NCc1nnc2c(C(F)(F)F)cc(Cl)cn12)c1ccc2c(c1)OCO2	i	u	u	15%	4
Cn1nnnc1-c1cc(Br)ccc1NC(=O)c1ccccc1	-104%*	u	u	45%	2
CNCCCOc1ccc2c(c1)CCC2	i	-2%	-1%	5%	16
O=C(Nc1cccc([N+](=O)[O-])c1)c1cc2ccccc2cc1O	i	-24%	2%	14µM*	-69*
Cc1ccc(OCC(=O)NC2CC(C)(C)NC(C)(C)C2)cc1C	i	-36%	-2%	2%	-82*
CC(C(=O)O)c1ccc2c(c1)CC(=O)c1ccccc1S2 (centres undefined)	x	x	x	x	-11
CCc1c(C)c2c(C)nn(-c3ccccc3)c2[nH]c1=O	i	23%	0%	13%	-2
CCOc1cc(C(=O)NCC(=O)N2CCC3(CC2)NCCc2[nH]cnc23)cc(OCC)c1OCC	i	-3%	0%	5%	-119*
O=C(CSc1nnc(-c2ccncc2)o1)Oc1ccccc1	-92%*	0%	2%	-7%	6
Cn1c(=O)c2cc(S(=O)(=O)Nc3cc(C(=O)O)cc(C(=O)O)c3)ccc2n(C)c1=O	i	u	22%	11%	2
COc1ccccc1-c1nnc(SC(C(=O)c2c[nH]c3ccccc23)c2ccccc2)n1C (centres undefined)	i	5%	0%	35µM*	2
Cc1ccccc1CSc1nc2cccnc2n1Cc1ccc(C(=O)NCCc2cccs2)cc1	x	x	10%	x	-7
COc1ccc(NC(=O)C(NC(=O)/C=C\c2ccc3c(c2)OCO3)c2ccccc2)cc1 (centres undefined)	x	x	-4%	x	2
COc1ccc(C(C)=O)cc1CSc1nnc(Nc2ccccc2C)s1	i	-46%	0%	11µM*	x
COc1ccc(C(=O)CN2CCN(c3ncccn3)CC2)cc1	i	37%	3%	50µM*	-1
N#Cc1c(N)nc(SCC(=O)C23CC4CC(CC(C4)C2)C3)c(C#N)c1-c1ccc(Cl)cc1	-82%*	u	u	29%	1
O=C(Nc1ccccc1)C1CCN(S(=O)(=O)c2cccs2)CC1	i	42%	1%	8%	-2
COc1ccc(CCNC(=O)CSc2nc3nc(C)c(Cc4ccc(C)cc4)c(C)n3n2)cc1OC	x	x	-2%	x	-24
O=C(CSc1nnc2c(Cl)cc(Cl)cn12)NC1CCS(=O)(=O)C1 (centres undefined)	i	10µM*	18%	9%	5
CCO[C@H](Cc1ccc(OCCc2ccc(OS(C)(=O)=O)cc2)cc1)C(=O)O	x	x	x	x	-27
N#CC(C#N)=C(Nc1ccc(F)cc1)SCc1cccc(F)c1	i	1%	1%	32µM*	13
CCOc1ccc(CNC(=O)c2ccccc2NC(=O)c2nsc3ccccc23)cc1	x	x	8%	x	-5
CSc1nnc(NC(=O)c2nc(S(=O)(=O)Cc3cccc(C)c3)ncc2Cl)s1	i	-9%[15.4 µM]	2%	40µM*	-73*
SMILES	pAkt inh	gsp ag	RXFP1 ag	gsp antag	RXFP1 antagonist
O=C(COc1c(Br)cc(Br)c2cccnc12)N1CCc2ccccc2C1	i	u	18%	-12%	-5
O=C(COc1ccccc1O)Nc1ccc(Cl)cc1	i	18%	-3%	35µM*	5
COc1ccc(-c2csc(N3CCN(C(=O)c4ccccc4)CC3)n2)cc1	i	-32%	0%	35µM*	-24
O=C1C=C(O)c2cccc3cccc1c23	i	u	18µM*	-1%	22
Cc1c(N2CCCC2)cc2c(c1N)C(C)(C)CC2(C)C	i	-9%[15.4 µM]	3%	-6%	-71*
Cc1cc2oc(=O)cc(CN3CCN(Cc4ccccc4)CC3)c2cc1Cl	-111%*	-1%	1%	-13%	1
